Results reported in paper PMC5540273 (PLoS ONE, 2017).

Legend:
Conditions in all cases: concentration: 1 μM, replicates: in singlicate; n = 1
LRRK2 = system: LRRK2
LTK = system: LTK
LYN = system: LYN
LZK = system: T1, LZK
T1 construct: gene MAP3K13

MAK = system: MAK
MAP3K15 = system: MAP3K15
MAP3K1 = system: MAP3K1
MAP3K2 = system: MAP3K2
MAP3K3 = system: MAP3K3
MAP3K4 = system: MAP3K4
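Further: KINOMEscan kinase panel screen.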

Row | SMILES | %Inh (LRRK2) [%] | %Inh (LTK) [%] | %Inh (LYN) [%] | %Inh (LZK) [%] | %Inh (MAK) [%] | %Inh (MAP3K15) [%] | %Inh (MAP3K1) [%] | %Inh (MAP3K2) [%] | %Inh (MAP3K3) [%] | %Inh (MAP3K4) [%]
1 | COC(=O)c1cccc(NC(=O)NC2CCN(c3ccnc(Nc4ccc(F)cc4)n3)C2)c1 (centres unmarked) [GSK1379725] | 5 | 17 | 0 | 6 | 16 | 0 | 8 | 11 | 0 | 24
2 | Cc1ccc(NC(=O)Nc2ccccc2F)cc1-c1ccc(C(=O)Nc2ccncc2)cc1 [GSK1398477] | 15 | 16 | 47 | 0 | 30 | 0 | 12 | 5 | 0 | 24
3 | COc1ccc(CSc2nnc(-c3ccc4c(c3)CCO4)o2)cc1 | 0 | 0 | 0 | 3 | 0 | 0 | 0 | 0 | 0 | 8
4 | O=C(Nc1n[nH]c2nc(-c3ccco3)c(Br)cc12)C1CCN(Cc2ccccc2)C1.O=C(O)[C@H](O)[C@@H](O)C(=O)O (centres unmarked) [SB-742034] | 0 | 11 | 2 | 0 | 25 | 12 | 18 | 21 | 24 | 0
5 | COc1cc2ncnc(Nc3cccc(Br)c3)c2cc1OC.Cl [GI230329] | 0 | 0 | 67 | 38 | 34 | 0 | 2 | 33 | 29 | 4
